Assay results: PubChem BioAssay (NCATS)
Records with an inconclusive call do not appear. Active and inactive are the calls of the source. Unless noted, calls follow the shape of the dose curve; as a rule, active = well fitted curve in the direction sought with a large enough effect; inconclusive = small, poorly fitted or top-dose-only effect, or another doubt; inactive = no such curve, though single readings can be large; an effect the other way counts as inactive or inconclusive.

Experiments:
[1] = qHTS for differential inhibitors of proliferation of Plasmodium falciparum line 7G8 (AID 1815);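 also: parasite growth measured after three days of incubation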; also: potency is read from the fitted curve at half-maximal effect;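 as to activity change, negative = inhibition: plate controls were vehicle wells for no effect and reference inhibitor wells for full effect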
[2] = qHTS for differential inhibitors of proliferation of Plasmodium falciparum line GB4 (AID 1816); conditions: Potency: Plasmodium falciparum GB4 proliferation inhibition;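 also: parasite growth measured after 72 h incubation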; also: potency is read from the fitted curve at half-maximal effect;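 as to activity change, negative = inhibition: 0% = vehicle DMSO and -100% = reference inhibitor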
[3] = qHTS for differential inhibitors of proliferation of Plasmodium falciparum line 3D7 (AID 1876); also: potency is read from the fitted curve at half-maximal effect;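 as to activity, negative = inhibition: parasite growth measured after three days of culture; 0% = vehicle wells and -100% = reference inhibitor wells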
[4] = qHTS for differential inhibitors of proliferation of Plasmodium falciparum line W2 (AID 1883); conditions: Potency: Plasmodium falciparum W2 proliferation inhibition;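 also: parasites grown with compound for 72 h before lysis and staining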; also: potency is read from the fitted curve at half-maximal effect;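 as to activity change, negative = inhibition: 0% = vehicle wells and -100% = control inhibitor wells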
[5] = qHTS for differential inhibitors of proliferation of Plasmodium falciparum line HB3 (AID 1886); conditions: Potency: Plasmodium falciparum HB3 proliferation inhibition;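 also: parasites grown with compound for 72 h before SYBR Green readout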; also: potency is read from the fitted curve at half-maximal effect;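 as to activity change, negative = inhibition: plate controls were vehicle for no effect and reference inhibitor for full effect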
[6] = qHTS Assay for Modulators of Human Peripheral Myelin Protein 22 (PMP22) Expression/Activity (AID 1967; active = well fitted curve in the direction sought with a large enough effect in the signal ratio; the % refers to the signal ratio;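 also: 0% = untreated cells and 100% end not stated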)
Method in brief: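 Quantitative HTS in a mouse Schwann cell line expressing dual click beetle luciferases: Pmp22 promoter (green) and control EF-alpha promoter (red). After 24h treatment, corrected green/red signal ratio gave %Activity relative to untreated cells.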

[7] = biological target: Endonuclease 4 (Escherichia coli (strain K12)) (UniProt P0A6C1); assay: Counterscreen for APE1 Inhibitors: qHTS Validation Assay for Inhibitors of Endonuclease IV (AID 1708); also: % is scaled to controls: 0 for no effect and ±100 for the full control effect
Method in brief: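 E. coli EndoIV at 2 nM final, preincubated 15 min at room temperature with compound, then 50 nM TAMRA/BHQ-2 THF abasic-site duplex added. Buffer: 50 mM Tris-HCl pH 7.5, 50 mM NaCl, 2 mM MgCl2, 1 mM DTT, 0.01% Tween-20. Kinetic fluorescence increase, third minus first read.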

[8] = biological target: RecQ-like DNA helicase BLM (Homo sapiens) (UniProt P54132); assay: qHTS Validation Assay for Inhibitors of Bloom's syndrome helicase (BLM) (AID 2364);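 also: plate controls were DMSO vehicle for no effect and enzyme-free control for full effect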
Sequence of RecQ-like DNA helicase BLM (Homo sapiens) (P54132 whole entry, looked up): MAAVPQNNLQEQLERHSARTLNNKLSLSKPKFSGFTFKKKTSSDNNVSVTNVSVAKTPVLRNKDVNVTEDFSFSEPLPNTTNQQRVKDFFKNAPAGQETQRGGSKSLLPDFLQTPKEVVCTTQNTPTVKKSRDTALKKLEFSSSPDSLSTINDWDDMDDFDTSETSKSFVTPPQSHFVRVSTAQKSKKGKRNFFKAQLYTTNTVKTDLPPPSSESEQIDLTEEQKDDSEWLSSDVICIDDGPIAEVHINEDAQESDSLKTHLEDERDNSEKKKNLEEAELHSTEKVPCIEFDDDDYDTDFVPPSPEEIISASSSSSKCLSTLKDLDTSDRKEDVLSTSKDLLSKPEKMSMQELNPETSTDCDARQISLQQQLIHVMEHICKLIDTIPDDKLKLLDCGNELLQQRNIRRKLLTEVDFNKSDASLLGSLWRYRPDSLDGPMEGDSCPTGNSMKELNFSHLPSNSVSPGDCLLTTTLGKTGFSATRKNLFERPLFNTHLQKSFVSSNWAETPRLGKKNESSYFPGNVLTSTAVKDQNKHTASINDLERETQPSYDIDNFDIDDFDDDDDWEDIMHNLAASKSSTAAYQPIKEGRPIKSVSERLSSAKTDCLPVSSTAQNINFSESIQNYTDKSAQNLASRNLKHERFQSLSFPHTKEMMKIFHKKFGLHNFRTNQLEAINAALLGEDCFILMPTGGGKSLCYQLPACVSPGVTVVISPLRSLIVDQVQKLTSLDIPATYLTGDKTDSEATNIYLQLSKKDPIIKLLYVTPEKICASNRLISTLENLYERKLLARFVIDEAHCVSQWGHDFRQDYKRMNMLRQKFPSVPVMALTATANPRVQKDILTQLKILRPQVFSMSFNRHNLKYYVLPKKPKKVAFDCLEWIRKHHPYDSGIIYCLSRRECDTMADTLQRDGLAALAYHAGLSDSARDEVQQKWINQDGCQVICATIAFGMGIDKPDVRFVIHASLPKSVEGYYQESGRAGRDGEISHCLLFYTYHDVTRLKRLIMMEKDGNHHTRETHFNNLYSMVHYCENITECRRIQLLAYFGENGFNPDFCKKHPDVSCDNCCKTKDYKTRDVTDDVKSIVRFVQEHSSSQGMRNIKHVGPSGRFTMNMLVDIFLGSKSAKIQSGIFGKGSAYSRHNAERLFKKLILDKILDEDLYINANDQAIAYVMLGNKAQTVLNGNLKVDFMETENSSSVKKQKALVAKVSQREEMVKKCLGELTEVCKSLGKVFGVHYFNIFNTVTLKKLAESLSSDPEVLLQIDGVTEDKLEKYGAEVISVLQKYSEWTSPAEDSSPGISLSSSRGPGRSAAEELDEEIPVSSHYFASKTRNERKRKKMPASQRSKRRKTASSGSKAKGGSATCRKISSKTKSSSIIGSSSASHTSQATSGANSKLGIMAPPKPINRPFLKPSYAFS
Method in brief: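 50 nM BLM preincubated 15 min at room temperature with compound in pH 8.0 Tris buffer containing 2.5 ug/ml poly(dI-dC); started with 200 nM TAMRA/BHQ-2 forked duplex and 2 mM ATP (final). Unwinding read as TAMRA fluorescence increase, two reads 2 h apart.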

[9] = biological target: Lysosomal acid glucosylceramidase (Homo sapiens) (UniProt P04062); assay: Glucocerebrosidase-p2 (AID 348; in the data active = potency below about 10 µM; also: potency is read from the fitted curve at half-maximal effect); conditions: purified GBA, blue fluorogenic substrate, 40 min
Sequence of Lysosomal acid glucosylceramidase (Homo sapiens) (P04062 whole entry, looked up): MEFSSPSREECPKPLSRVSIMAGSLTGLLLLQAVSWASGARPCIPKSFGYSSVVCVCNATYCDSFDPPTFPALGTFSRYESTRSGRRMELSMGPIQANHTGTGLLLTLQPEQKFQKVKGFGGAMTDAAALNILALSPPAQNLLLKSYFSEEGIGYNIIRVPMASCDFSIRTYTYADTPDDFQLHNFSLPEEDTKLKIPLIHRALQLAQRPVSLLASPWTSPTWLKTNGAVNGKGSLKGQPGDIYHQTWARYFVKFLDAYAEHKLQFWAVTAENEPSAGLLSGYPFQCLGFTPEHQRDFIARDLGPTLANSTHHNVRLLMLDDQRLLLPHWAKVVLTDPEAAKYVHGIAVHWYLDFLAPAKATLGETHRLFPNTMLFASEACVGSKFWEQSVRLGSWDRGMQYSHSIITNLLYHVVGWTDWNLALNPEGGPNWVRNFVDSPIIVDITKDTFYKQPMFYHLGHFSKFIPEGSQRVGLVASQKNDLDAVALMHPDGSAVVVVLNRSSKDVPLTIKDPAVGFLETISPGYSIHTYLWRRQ
Method in brief: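 Compounds titrated from 0.6 nM upwards against 0.2 nM enzyme in pH 5.9 citric acid/KH2PO4, taurocholate, tween-20; blue fluorogenic substrate 80 uM, 40 min room temperature, stopped and read Ex 365/Em 440 for AC50.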

[10] = AP1 Signaling Pathway (AID 357; active = well fitted curve in either direction with a large enough effect, not every such curve was filed as active; also: % is scaled to controls: 0 for no effect and ±100 for the full control effect); conditions: ME-180 AP-1-bla reporter, EGF-induced, beta-lactamase ratio, 5 h; at 7.69 µM (top of the series) unless noted
Method in brief: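 AP-1-bla ME-180 cells with beta-lactamase reporter under AP-1 response element, stimulated with EC50 EGF; compounds titrated, 5 hours at 37 degrees Celsius. CCF4 read at 460/530 nm ratio; positive and negative modulators judged by AC50.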

[11] = NFAT Signaling Pathway (AID 444; active = well fitted curve in either direction with a large enough effect, not every such curve was filed as active;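 also: carbachol stimulus at about its EC50 of 1 µM final; % is scaled to controls: 0 for no effect and ±100 for the full control effect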); conditions: Jurkat NFAT-bla M1, carbachol, beta-lactamase ratio, 5 h; at 7.69 µM (top of the series) unless noted
Method in brief: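 Jurkat cells with NFAT-driven β-lactamase reporter and co-expressed M1 receptor, stimulated with carbachol (final 1 uM, ~EC50), compound titration, 5 h at 37 °C. CCF4 loaded 1 h at RT; 460/530 nm ratio gave %activity and AC50.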

[12] = Stat Signaling Pathway (AID 446; active = well fitted curve in either direction with a large enough effect, not every such curve was filed as active;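 also: ME-180 cervical cancer cells given 40 pM IL-6 alongside compound; SIE-controlled beta-lactamase reporter measured as 460/530 nm FRET emission ratio; % is scaled to controls: 0 for no effect and ±100 for the full control effect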); conditions: ME-180 SIE beta-lactamase reporter, IL-6 stimulated, 5 h; at 7.69 µM (top of the series) unless noted
Method in brief: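 Reporter line: ME-180 cervical carcinoma, SIE-beta-lactamase. Treatment: compound with 40 pM IL-6, 5 hrs, 37 C, in low-serum OPTI-MEM with 10 mM HEPES pH 7.3. Detection: 460/530 nm fluorescence.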

[13] = biological target: Glucocorticoid receptor (Homo sapiens) (UniProt P04150); assay: GR-GFP Redistribution (AID 450;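 active = compounds whose dose series gives a full or clear partial fitted curve of increased nuclear translocation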; also: potency is read from the fitted curve at half-maximal effect); conditions: U2OS GR-GFP nuclear translocation, laser cytometry, 2 h
Sequence of Glucocorticoid receptor (Homo sapiens) (P04150 whole entry, looked up, the tested form may be a part): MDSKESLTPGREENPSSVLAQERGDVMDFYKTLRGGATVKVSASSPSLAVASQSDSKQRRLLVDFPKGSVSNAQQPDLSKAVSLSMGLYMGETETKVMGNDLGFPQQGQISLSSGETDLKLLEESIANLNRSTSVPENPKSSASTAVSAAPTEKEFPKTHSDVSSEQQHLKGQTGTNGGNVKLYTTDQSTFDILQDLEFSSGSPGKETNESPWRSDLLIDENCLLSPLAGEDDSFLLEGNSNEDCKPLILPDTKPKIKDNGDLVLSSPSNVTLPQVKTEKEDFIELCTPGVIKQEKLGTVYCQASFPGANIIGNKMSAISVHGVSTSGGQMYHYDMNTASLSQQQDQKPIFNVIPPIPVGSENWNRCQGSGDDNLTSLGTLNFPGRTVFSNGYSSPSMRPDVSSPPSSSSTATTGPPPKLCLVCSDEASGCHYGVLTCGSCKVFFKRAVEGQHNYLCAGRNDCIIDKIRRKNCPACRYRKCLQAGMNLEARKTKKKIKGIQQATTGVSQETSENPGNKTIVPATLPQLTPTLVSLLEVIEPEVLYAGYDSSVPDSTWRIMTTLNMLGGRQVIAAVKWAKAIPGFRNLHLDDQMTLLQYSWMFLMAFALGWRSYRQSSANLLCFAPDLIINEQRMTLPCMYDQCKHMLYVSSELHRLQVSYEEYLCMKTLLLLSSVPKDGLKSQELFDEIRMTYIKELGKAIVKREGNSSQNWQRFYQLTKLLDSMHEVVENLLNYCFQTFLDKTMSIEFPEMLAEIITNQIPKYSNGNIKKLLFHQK

[14] = biological target: Mitogen-activated protein kinase 10 (Mus musculus) (UniProt Q61831); assay: JNK3 AlphaScreen Assay (AID 530; active = well fitted curve in either direction with a large enough effect, not every such curve was filed as active)
Method in brief: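 Pre-activated (IL-1β/TNFα) JNK3 in HepG2 lysates phosphorylates biotin-GST-cJun(1-79), 10 uM ATP; anti-phospho-cJun(Ser73) AlphaScreen read at room temperature, pH 7.6 Tris buffer. Compounds pre-incubated 15 min as titrations.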

[15] = biological target: Cytochrome P450 3A4 (Homo sapiens) (UniProt P08684); assay: qHTS Assay for Activators of Cytochrome P450 3A4 (AID 885); also: nearly all actives have a fitted effect of over 65% in size
Sequence of Cytochrome P450 3A4 (Homo sapiens) (P08684 whole entry, looked up): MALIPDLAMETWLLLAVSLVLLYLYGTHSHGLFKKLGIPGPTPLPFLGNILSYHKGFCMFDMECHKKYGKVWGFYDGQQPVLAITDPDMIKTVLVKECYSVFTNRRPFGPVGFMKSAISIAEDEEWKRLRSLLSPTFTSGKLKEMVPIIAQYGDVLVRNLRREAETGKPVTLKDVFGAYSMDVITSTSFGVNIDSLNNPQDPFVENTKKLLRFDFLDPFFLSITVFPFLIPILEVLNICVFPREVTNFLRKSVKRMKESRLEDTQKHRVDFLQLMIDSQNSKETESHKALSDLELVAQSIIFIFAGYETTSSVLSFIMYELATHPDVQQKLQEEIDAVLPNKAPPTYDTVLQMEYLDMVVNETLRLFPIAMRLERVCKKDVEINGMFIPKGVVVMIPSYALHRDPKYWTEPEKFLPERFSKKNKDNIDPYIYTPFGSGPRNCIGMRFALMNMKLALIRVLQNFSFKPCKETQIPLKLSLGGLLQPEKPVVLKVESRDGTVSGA
Method in brief: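 Signal was normalized against complete inhibition by 57 uM ketoconazole. The reaction used 20nM CYP3A4 with 25uM Luciferin-PPXE, 10-min compound preincubation and a 60-min NADPH-supported step at RT.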

[16] = qHTS profiling for inhibitors of Plasmodium falciparum proliferation (AID 504749);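 also: 0% = DMSO vehicle and full inhibition = artemisinin control; nearly all actives have a fitted effect of over 60% in size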; conditions: P. falciparum in erythrocytes, SYBR Green DNA, 72 h, at 28.7 µM (top of the series)
Method in brief: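 P. falciparum-infected erythrocytes (0.3% parasitemia, 2.5% hematocrit) incubated with compound 72 h at 37 C, 5% CO2. Parasite DNA detected by SYBR Green after lysis, overnight at room temperature; normalised to 0.29 uM artemisinin and DMSO.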

[17] = biological target: Glucocorticoid receptor (Homo sapiens) (UniProt P04150); assay: GR-EFC Redistribution (AID 451; calls by dose curve; also: potency is read from the fitted curve at half-maximal effect); conditions: CHO-K1 GR-EFC translocation, beta-gal luminescence, 2 h
Method in brief: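 CHO-K1 cells expressing nuclear EA and GR-ED fragments of b-gal; compounds titrated up to 46 uM final, 2 h at 37 C. GR nuclear translocation read as complemented b-gal luminescence after 1 h RT detection.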

[18] = biological target: 3',5'-cyclic-AMP phosphodiesterase 4B (Homo sapiens) (UniProt Q07343); assay: qHTS Assay for Inhibitors of PDE-IV (AID 607; active = well fitted activation curve with a large enough effect in the main read-out, with a control signal flat, not every such curve was filed as active; also: % of control where 0% means no effect)
Sequence of 3',5'-cyclic-AMP phosphodiesterase 4B (Homo sapiens) (Q07343 whole entry, looked up): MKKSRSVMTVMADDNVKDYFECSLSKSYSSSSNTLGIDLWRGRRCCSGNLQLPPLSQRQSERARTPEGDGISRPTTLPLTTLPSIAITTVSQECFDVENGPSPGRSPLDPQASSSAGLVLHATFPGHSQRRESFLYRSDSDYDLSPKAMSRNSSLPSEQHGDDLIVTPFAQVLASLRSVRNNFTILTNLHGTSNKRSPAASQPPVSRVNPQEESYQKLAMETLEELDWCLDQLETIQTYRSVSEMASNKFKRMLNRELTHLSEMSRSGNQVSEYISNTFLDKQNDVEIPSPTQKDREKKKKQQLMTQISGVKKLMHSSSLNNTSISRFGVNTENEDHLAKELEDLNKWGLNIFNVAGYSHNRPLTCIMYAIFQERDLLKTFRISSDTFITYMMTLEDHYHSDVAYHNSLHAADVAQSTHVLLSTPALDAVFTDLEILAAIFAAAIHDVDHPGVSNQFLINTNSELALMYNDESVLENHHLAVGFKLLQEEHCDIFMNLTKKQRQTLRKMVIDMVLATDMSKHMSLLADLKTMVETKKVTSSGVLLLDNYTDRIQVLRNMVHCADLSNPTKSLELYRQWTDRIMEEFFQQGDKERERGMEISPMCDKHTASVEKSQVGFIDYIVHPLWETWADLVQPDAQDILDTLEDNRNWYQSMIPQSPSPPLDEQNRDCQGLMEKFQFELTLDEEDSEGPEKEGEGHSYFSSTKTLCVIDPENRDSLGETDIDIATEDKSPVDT
Method in brief: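 Cell-based read-out of cAMP via a modified cyclic nucleotide-gated channel and membrane potential dye (535/590 nm) in HEK293 cells expressing PDE4 endogenously. Compounds tested up to 22.9 uM final; 100 uM RO 20-1724 reference.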

[19] = biological target: Phospholipid hydroperoxide glutathione peroxidase GPX4 (Homo sapiens) (UniProt P36969); assay: Primary qHTS Assay for Inhibitors of Recombinant Selenoprotein Glutathione Peroxidase 4 (GPX4) (AID 1845192); conditions: outcome: dose series up to 50 µM unless noted; also: % is scaled to controls: 0 for no effect and ±100 for the full control effect; nearly all actives have a fitted effect of over 65% in size
Sequence of Phospholipid hydroperoxide glutathione peroxidase GPX4 (Homo sapiens) (P36969 whole entry, looked up): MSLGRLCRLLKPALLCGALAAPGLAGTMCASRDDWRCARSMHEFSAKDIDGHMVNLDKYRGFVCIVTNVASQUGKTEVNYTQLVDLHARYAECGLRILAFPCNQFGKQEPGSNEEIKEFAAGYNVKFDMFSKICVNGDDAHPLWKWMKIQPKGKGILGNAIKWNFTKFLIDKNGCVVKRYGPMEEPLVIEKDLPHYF
Method in brief: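 GR-coupled assay: recombinant GPX4 preincubated 30 min with compound at room temperature; final 200 nM GPX4, 1 mM GSH, 0.5 mM cumene hydroperoxide, 0.5 mM NADPH, 100 nM GR, 0.01% BSA, pH 7.5 Tris. NADPH fluorescence (340/450 nm) read at 0 and 15 min.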

CSc1nc(N)c2ncn([C@@H]3O[C@H](COP(=O)(O)OP(=O)(O)O)[C@H](O)[C@H]3O)c2n1
inactive: Potency [1] | Potency [2] | Potency [3] | Potency [4] | Potency [5] | outcome [6]

NC(=S)c1ccc[n+]([C@@H]2O[C@@H](COP(=O)([O-])OP(=O)(O)OC[C@H]3O[C@@H](n4cnc5c(N)ncnc54)[C@H](OP(=O)(O)O)[C@H]3O)C(O)C2O)c1 (stereo partly drawn)
inactive: outcome [7] | Potency [1] | Potency [2] | Potency [3] | Potency [4] | Potency [5] | outcome [6]

CSc1nc(N)c2ncn([C@@H]3O[C@H](COP(=O)(O)OP(=O)(O)OP(=O)(O)O)[C@H](O)[C@H]3O)c2n1
inactive: outcome [7]
active: Potency [2] 12.6 µM | Potency [4] 12.6 µM

CN1CCc2cc(Cl)c(O)cc2C(c2ccccc2)C1 (stereo not drawn)
active: Potency [1] 7.94 µM | Potency [2] 11.2 µM | Potency [3] 11.2 µM | Potency [4] 4.47 µM | Potency [5] 12.6 µM
inactive: outcome [6] | Potency [8]

NC(=S)NCCCC(N)C(=O)O (stereo not drawn)
inactive: outcome [7] | Potency [1] | Potency [3] | Potency [4] | Potency [5]

COCCn1c(=O)c(CCc2ccccc2)nc2cnc(OC)nc21
inactive: Potency [9] > 11.4 µM | activity change, negative = inhibition [10] -6.75% | activity change, negative = inhibition [11] -10.3% | activity, negative = inhibition [12] -4.28% | Potency [13] > 9.22 µM | outcome [14] | Potency [15]

COc1ccc(CCNC[C@@H](O)c2ccc(O)cc2)cc1OC
inactive: outcome [7] | Potency [1] | Potency [2] | Potency [3] | Potency [5] | outcome [6] | Potency [8] | activity, negative = inhibition ([16]; parasite line A) 10.4% | activity, negative = inhibition ([16]; parasite line B) 8.86%

NCCCCNS(=O)(=O)c1cccc2c(Cl)cccc12
inactive: activity change, negative = inhibition [10] -2.83% [at 38 µM] | activity change, negative = inhibition [11] -12.9% [at 38 µM] | activity, negative = inhibition [12] 3.48% [at 38 µM] | Potency [13] > 46 µM | Potency [17] > 46 µM | Potency [18] | Potency [15] | outcome [7] | Potency [8]
active: Potency [1] 8.91 µM | Potency [2] 10 µM | Potency [3] 8.91 µM | Potency [4] 11.2 µM | Potency [5] 12.6 µM

Nc1nc2c(nc(Br)n2C2O[C@H]3COP(=O)(O)O[C@@H]3C2O)c(=O)[nH]1 (stereo partly drawn)
inactive: outcome [7]
active: Potency [3] 10 µM | Potency [4] 6.31 µM

CN(C)C1C(=O)C(C(N)=O)=C(O)[C@@]2(O)C(=O)C3=C(O)c4c(O)ccc(Cl)c4[C@@H](O)C3C[C@@H]12 (stereo partly drawn)
active: Potency [3] 0.794 µM | Potency [4] 0.891 µM
inactive: outcome [6]

OC[C@H]1O[C@@H](n2cnc3c(NC4CCCC4)ncnc32)[C@H](O)[C@H]1O
inactive: outcome [7] | Potency [2] | Potency [3] | Potency [5] | Potency [8]

CN1C[C@@H]2c3ccccc3Oc3ccc(Cl)cc3[C@H]2C1
inactive: Potency [19]

CN1C2CCC1CC(NC(=O)c1nn(C)c3ccccc13)C2 (stereo not drawn)
inactive: outcome [7] | Potency [2] | Potency [3] | Potency [5] | outcome [6] | Potency [8]

COCCn1c(=O)c(-c2ccc(F)cc2)nc2cnc(OCc3ccccc3)nc21
inactive: Potency [9] > 11.4 µM | activity change, negative = inhibition [10] -23.2% | activity change, negative = inhibition [11] -6.09% | Potency [17] > 46 µM | outcome [14] | Potency [18] | Potency [15]
